TDP1 cell noCPT = qHTS for Inhibitors of human tyrosyl-DNA phosphodiesterase 1 (TDP1): qHTS in cells in absence of CPT; DT40 Tdp1-/- hTDP1 cells, no CPT, ATP luminescence, 48 h; Potency, µM (titrated, usually from 46.2 µM), actives largely listed as inhibitors; hit rate 15% among 420,000; AID 686978, 2013; note: nearly all actives have a fitted effect of over 55% in size
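DT40 Tdp1-/-;hTDP1 cells, no CPT (DMSO vehicle only), 400 cells/well; compounds pin-transferred; ≥48 hr, 37 °C; CellTiter-Glo 30 min RT dark, luminescence read.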
KB-3-1 tox = qHTS assay for MDR1-selective chemotherapeutics: Primary screen using the parental adenocarcinoma cell KB-3-1; KB-3-1 viability, CellTiter-Glo ATP luminescence, 72 h; Potency, µM (titrated, usually from 46.1 µM), usual class: cytotoxic; hit rate 1.4% among 400,000; AID 1347075, 2019; note: nearly all actives have a fitted effect of over 60% in size
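KB-3-1 cells, DMEM (no phenol red) + 10% FBS; compound by pin transfer, 72 h, 37 °C. Readout: CellTiter-Glo luminescence after 10 min. Data normalized, curve-fitted.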
KB-V1 MDR tox = qHTS assay for MDR1-selective chemotherapeutics: Primary screen using the drug-selected MDR subline cells KB-V1. KB-V1 MDR cells viability, CellTiter-Glo, 72 h. Potency, µM (titrated, usually from 46.1 µM), actives largely listed as cytotoxic. hit rate 3.4% among 400,000; note: nearly all actives have a fitted effect of over 60% in size
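Cytotoxicity toward P-gp-expressing KB-V1 cells was determined as loss of CellTiter-Glo luminescence after 72 h at 37 degrees C. Compounds were tested in quantitative HTS format across a concentration range, with curves fitted to normalized data.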
HT1080 IDH1KD tx = qHTS for induction of synthetic lethality in tumor cells producing 2HG: qHTS for the HT-1080-IDH1KD cell line; AID 686971, 2013; HT-1080 IDH1 knockdown viability, ATP luminescence, 48 h; Potency, µM (top dose mostly 46.1 µM), usual class: cytotoxic; hit rate 2% among 360,000
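In this qHTS, HT-1080 cells depleted of IDH1 are exposed for 48 h at 37 °C to compound titrations. Toxicity is scored from CellTiter-Glo luminescence, with DMSO as full viability and medium alone as none.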
DT40 TDP1 CPT = qHTS for Inhibitors of human tyrosyl-DNA phosphodiesterase 1 (TDP1): qHTS in cells in presence of CPT; chicken DT40 Tdp1-/-;hTDP1 cells + 20 nM CPT, ATP luminescence, 48 h; hit rate 12% among 420,000; AID 686979, 2013; Potency, µM (titrated, usually from 46.2 µM), usual class: inhibitors; note: nearly all actives have a fitted effect of over 55% in size
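Chicken DT40 Tdp1-/- cells stably complemented with human TDP1 were seeded at 400 cells/well in medium containing 20 nM camptothecin, exposed to pin-transferred compounds, and grown at 37 °C for at least 48 hr. Viability was read as ATP luminescence.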
HT1080-NT tox = qHTS for induction of synthetic lethality in tumor cells producing 2HG: qHTS for the HT-1080-NT fibrosarcoma cell line; HT-1080-NT fibrosarcoma viability, CellTiter-Glo ATP luminescence, 48 h; hit rate 1.6% among 360,000; Potency, µM (top dose mostly 46.1 µM), actives largely listed as cytotoxic;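 note: NT is the 2HG producing partner of a matched IDH1 knockdown line; nearly all actives have a fitted effect of over 55% in size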
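Read-out is CellTiter-Glo luminescence after 10 minutes at room temperature, following 48 hours' compound treatment of HT-1080-NT cells (750 cells/well, RPMI, 5% FBS, 37 degrees C).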
Numbers stand for hits; ! = repeats disagree; [ ] = remark or other dose. Sampled rows, rich in hits. Any-hit rate of the full collection: about 19%. Calls come from the whole dose curve; as a rule, active = well fitted curve in the direction sought with a large enough effect; inconclusive = small, poorly fitted or top-dose-only effect, or another doubt; inactive = no such curve, though single readings can be large; an effect the other way counts as inactive or inconclusive.

Cc1cc2nc(-c3ccc(=O)[nH]c3)n(Cc3ccccc3)c2cc1C was read as TDP1 cell noCPT inconclusive, KB-3-1 tox inactive, KB-V1 MDR tox inactive, HT1080 IDH1KD tx inactive, DT40 TDP1 CPT inconclusive and HT1080-NT tox inactive.
For O=C(NCCC(=O)N(CCc1ccccc1)Cc1ccccc1)c1ccccc1Cl the results were TDP1 cell noCPT 23.1µM, KB-3-1 tox inactive, KB-V1 MDR tox inconclusive, HT1080 IDH1KD tx inactive, DT40 TDP1 CPT inconclusive and HT1080-NT tox inactive.
Cc1cc(N2CCN(C)CC2)nc2ccc(NC(=S)N3CCCCCC3)cc12 was read as TDP1 cell noCPT inactive, KB-3-1 tox inactive, KB-V1 MDR tox inactive, HT1080 IDH1KD tx inactive, DT40 TDP1 CPT inactive and HT1080-NT tox inactive.
`COc1cc(C(=O)NCCCc2nc3ccccc3n2CC(C)C)cc(OC)c1OC` gave TDP1 cell noCPT inconclusive, KB-3-1 tox inactive, KB-V1 MDR tox inactive and DT40 TDP1 CPT 21µM.
`CCCCNC(=O)C1(C)CCCCN1C(=O)c1ccc2c(c1)CCO2` (centres undefined) gave TDP1 cell noCPT inactive, KB-3-1 tox inactive, KB-V1 MDR tox inactive, HT1080 IDH1KD tx inactive, DT40 TDP1 CPT inactive and HT1080-NT tox inactive.
Screening CNc1ncnc2c1ncn2[C@H]1CN(C2CCCC2)C[C@@H](CO)O1 returned TDP1 cell noCPT inactive, KB-3-1 tox inactive, KB-V1 MDR tox inactive, HT1080 IDH1KD tx inactive, DT40 TDP1 CPT 1.64µM and HT1080-NT tox inactive.
Cc1nc(N2CCN(C)CC2)c2sc(=S)n(-c3ccccc3)c2n1 was read as TDP1 cell noCPT inconclusive, KB-3-1 tox inactive, KB-V1 MDR tox inactive, HT1080 IDH1KD tx inactive, DT40 TDP1 CPT inconclusive and HT1080-NT tox inactive.
Cc1ccccc1OCC(=O)Nc1ccccc1C(=O)NC1CC1 was read as TDP1 cell noCPT 21µM, KB-3-1 tox inactive, KB-V1 MDR tox inconclusive, HT1080 IDH1KD tx inactive, DT40 TDP1 CPT inconclusive and HT1080-NT tox inactive.
Screening CCOc1ccc(N(CC(=O)N/N=C/c2cc([N+](=O)[O-])ccc2Cl)S(C)(=O)=O)cc1 returned TDP1 cell noCPT 23µM, KB-3-1 tox inactive, KB-V1 MDR tox inactive, HT1080 IDH1KD tx inactive, DT40 TDP1 CPT inconclusive and HT1080-NT tox inactive.
For Cc1nc(C(=O)Nc2cc(Cl)ccc2Cl)nn1-c1cc(OC(C)C)c(Cl)cc1Cl the results were TDP1 cell noCPT 12µM, KB-3-1 tox inactive, KB-V1 MDR tox 15µM, HT1080 IDH1KD tx inactive, DT40 TDP1 CPT 16µM and HT1080-NT tox inconclusive.
`CCOC(=O)c1ccc(NC(=S)NCCc2ccccc2)cc1` gave TDP1 cell noCPT 21µM, KB-3-1 tox inactive, KB-V1 MDR tox inactive, HT1080 IDH1KD tx inactive, DT40 TDP1 CPT inconclusive and HT1080-NT tox inconclusive.
Screening Cc1ccc(S(=O)(=O)c2nnn3c2nc(N2CCC(C)CC2)c2cc(Cl)ccc23)cc1C returned TDP1 cell noCPT 21µM, KB-3-1 tox inactive, KB-V1 MDR tox inactive and DT40 TDP1 CPT inconclusive.
Screening COc1ccc(C(=O)Nc2c(-c3ccccc3)nc3ccccn23)c(OC)c1 returned TDP1 cell noCPT inconclusive, KB-3-1 tox inactive, KB-V1 MDR tox inactive, HT1080 IDH1KD tx inactive, DT40 TDP1 CPT inconclusive and HT1080-NT tox inactive.
For Cc1ccc(C(=O)c2oc3ccccc3c2NC(=O)Cc2coc3c(C)c(C)ccc23)cc1 the results were TDP1 cell noCPT inactive, KB-3-1 tox inactive, KB-V1 MDR tox inconclusive and DT40 TDP1 CPT inactive.
For Cc1ccc(C)c(CSc2nc3[nH]ncc3c(=O)[nH]2)c1 the results were TDP1 cell noCPT 1.03µM, KB-3-1 tox 1.16µM, KB-V1 MDR tox 0.517µM, HT1080 IDH1KD tx 1.84µM, DT40 TDP1 CPT 2.59µM and HT1080-NT tox 1.3µM.
`Cc1ccccc1Cn1c(=O)n(CC2CCC(C(=O)N3CCC(C)CC3)CC2)c(=O)c2sccc21` (centres undefined) gave TDP1 cell noCPT 16.4µM, KB-3-1 tox inconclusive, KB-V1 MDR tox inconclusive and DT40 TDP1 CPT 23.1µM.
Cc1ccccc1C1(CC(=O)N2CCCCC2C)CC(=O)N(Cc2cccnc2)C1=O (centres undefined) was read as TDP1 cell noCPT inconclusive and DT40 TDP1 CPT inactive[9.04 µM].
For CC(=O)c1ccc(OCC(O)CN2CCN(c3ccc(F)cc3)CC2)cc1 (centres undefined) the results were TDP1 cell noCPT 23.1µM, KB-3-1 tox inactive, KB-V1 MDR tox inactive, HT1080 IDH1KD tx inactive, DT40 TDP1 CPT inconclusive and HT1080-NT tox inactive.
Screening CCCCCCN1C[C@@H](O)[C@H](n2cc(-c3ccc(F)cc3)nn2)C[C@@H]1c1ccc(C)cc1 returned TDP1 cell noCPT 20.6µM, KB-3-1 tox inactive, KB-V1 MDR tox inactive, HT1080 IDH1KD tx inactive, DT40 TDP1 CPT inconclusive and HT1080-NT tox inactive.
`Cc1ccc(OCC(=O)N/N=C\c2cccs2)c([N+](=O)[O-])c1` gave TDP1 cell noCPT inactive, KB-3-1 tox inactive, KB-V1 MDR tox inactive, HT1080 IDH1KD tx inactive, DT40 TDP1 CPT inactive and HT1080-NT tox inactive.
